DT40 TDP1 no CPT = qHTS for Inhibitors of human tyrosyl-DNA phosphodiesterase 1 (TDP1): qHTS in cells in absence of CPT; DT40 Tdp1-/- hTDP1 cells, no CPT, ATP luminescence, 48 h; Potency, µM (series often up to 46.2 µM), for the others: at the top dose activity change, negative = growth inhibition, hits mostly inhibitors; 15% of 420,000 active; AID 686978, 2013; further: potency means the concentration at half of the fitted maximal effect; on the % scale 0 is the no-effect control and ±100 the full control effect; nearly all actives have a fitted effect of over 55% in size
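Chicken DT40 Tdp1-/- cells complemented with human TDP1, screened without camptothecin (DMSO vehicle only), 400 cells/well. Compounds pin-transferred, cells incubated at 37 °C for at least 48 hr. Growth read as ATP-dependent luminescence (CellTiter-Glo, 30 min at RT).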
ClpP mod = qHTS Assay for Activators of ClpP | purified B. subtilis ClpP, FRET peptide cleavage, 20 min | Potency, µM (series often up to 57.5 µM), inactives show at the highest dose activity change, negative = active | 1.9% of 340,000 active | AID 651965, 2013; active means well fitted falling curve with a large enough effect; inconclusive means small, poorly fitted or top-dose-only effect; inactive means no such curve, though single readings can be large or run the other way; further: potency means the concentration at half of the fitted maximal effect; the source files actives as falling curves though it sought activators and does not explain the sign; nearly all actives have a fitted effect of over 65% in size
Target sequence (P80244 whole entry, looked up): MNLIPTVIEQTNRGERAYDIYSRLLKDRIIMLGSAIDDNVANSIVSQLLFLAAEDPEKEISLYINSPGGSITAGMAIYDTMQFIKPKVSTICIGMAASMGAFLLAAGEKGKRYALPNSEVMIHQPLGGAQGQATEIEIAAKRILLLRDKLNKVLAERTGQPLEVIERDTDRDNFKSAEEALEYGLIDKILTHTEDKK
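Buffer: 100 mM Tris/HCl pH8, 100 mM KCl, 0.05% low protease BSA, 2.5% glycerol, 0.01% Tween-20. ClpP 10 microg/mL final; 20 min RT; delta FRET normalized to ADEP and DMSO controls.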
D3 ag = activates the human D3 dopamine receptor; D3R DiscoveRx beta-arrestin cells, luminescence, 90 min; max activation, %; 0.58% of 410,000 active; in the data active means max activation above about 30%; further: 0% is about no effect
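Cells at 1500/well, incubated overnight, then treated with pinned compounds (dopamine as control) for 90 min at 37 degrees C. DiscoveRx reagent added for 30 - 60 minutes at room temperature; luminescence read.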
IL-1B inflam inh = blocks inflammasome-driven IL-1 beta release | activity change, % at 57.5 µM | AID 743279 | 4.7% of 360,000 active | THP-1 LPS/ATP IL-1B secretion, AlphaLISA, 16 h; active compounds read low; in the data active means activity change below about -50%; inconclusive means mostly about -30% to -49%; further: on the % scale 0 is the no-effect control and ±100 the full control effect
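THP-1 cells pretreated 1 hr with compounds (up to 57.5 uM final), then stimulated with LPS (250 ng/mL final) plus ATP (1.25 mM final); secreted IL-1B measured by AlphaLISA after 16 hr, decreased signal indicating inhibition.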
TDP1 cell CPT = DT40-hTDP1 cell growth loss with CPT; 12% of 420,000 active; Potency, µM (highest dose often 46.2 µM), inactives show at the top dose activity change, negative = growth inhibition, hits mostly inhibitors; chicken DT40 Tdp1-/-;hTDP1 cells + 20 nM CPT, ATP luminescence, 48 h; AID 686979; further: potency means the concentration at half of the fitted maximal effect; on the % scale 0 is the no-effect control and ±100 the full control effect; nearly all actives have a fitted effect of over 55% in size
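Chicken DT40 Tdp1-/- cells complemented with human TDP1, 400 cells/well, exposed to compounds plus 20 nM camptothecin for at least 48 h at 37 C; viability read as ATP content by CellTiter-Glo luminescence.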
DRD3 antagonist = blocks the human D3 dopamine receptor; P35462; D3R cells, DiscoveRx beta-arrestin luminescence, antagonist mode; active compounds read low; max response, negative = inhibition, %; 2.5% of 360,000 active; in the data active means max response below about -50%; inconclusive means no clear call, values can overlap the other calls; further: on the % scale 0 is the no-effect control and ±100 the full control effect
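Cells expressing the human receptor were seeded at 1500 cells/well, incubated overnight at 37 degrees C in 5% CO2, then exposed to library compounds with dopamine controls for 90 minutes at 37 degrees C before luminescent detection.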
* hit, by the source's call; ? = inconclusive; · = no result given; ! = not active in a repeat; [ ] = another dose, or the depositor's remark. Most compounds without a hit are left out; they make up all but 21% or so of the library. Unless noted, the call rests on the fitted dose curve; in most records, active means well fitted inhibition curve with a large enough effect; inconclusive means small, poorly fitted or top-dose-only effect; inactive means flat fitted curve, though single readings scatter.

SMILES	DT40 TDP1 no CPT	ClpP mod	D3 ag	IL-1B inflam inh	TDP1 cell CPT	DRD3 antagonist
CCc1ccc(CN2C(=O)c3ccccc3C2C(=O)NCCc2ccc(OC)c(OC)c2)cc1 (centres undefined)	?	-2.0%	1.9	·	?	·
CC(=O)N1CCN(S(=O)(=O)c2cccc(C(=O)OCC(=O)N(CCC#N)c3ccc(F)cc3)c2)CC1	3.1%	2.2%	1.2	7.1	-6.1%	-2.1
Cc1ccc(NC(=O)c2ccc(CNS(=O)(=O)c3ccc4c(c3)C(C)(C)C(=O)N4C)cc2)cc1C	11.6µM*	-5.3%	12.9	·	14.6µM*	·
Cn1nccc1C(=O)N1CCN(c2ccccc2F)CC1	15.4%	-1.5%	-4.4	-13.9	10.3%	-25.5
CCOP(=O)(Nc1cccc2oc(=O)c3ccccc3c12)OCC	?	11.2µM*	-3.1	13.5	?	0.7
CCN(CC)c1ccc(C=Nc2ccccc2C)c(O)c1	9.1%	1.2%	3.3	3.1	0.1%	9.6
COc1ccc(CC(=O)N/N=C/c2cc(Br)cs2)cc1OC	?	-0.7%	4.5	-5.2	-23.5%	33.3
COc1cc2c(cc1OC)CN(S(=O)(=O)/C=C/c1ccccc1)CC2	-23.1%	·	7.7	-10.9	11.0%	27.3
CC(=O)N1CCN(c2nc(-c3cccs3)nc3ccccc23)CC1	?	·	0.8	-86.2*	-7.0%	-0.2
CCCCN(CCCC)CC(O)Cn1cc(/C=C/C(=O)c2ccccc2)c2ccccc21 (centres undefined)	10.3µM*	-1.5%	-12.1	·	10.3µM*	·
COC(=O)c1cc(CNC(=O)c2cccc(C)c2)cc(NC(=O)c2ccncc2)c1	-9.3%	·	·	·	2.3%[9.04 µM]	·
Cc1cccc(C(C)(C)C)c1OCCN1CCCC1	-1.3%	-0.9%	-36.3	-4.0	11.5%	-92.9*
O=C(NC(Cc1c[nH]c2ccccc12)C(=O)N/N=C/c1ccc(Cl)cc1)c1cccs1 (centres undefined)	?	·	-8.4	-65.7*	11.6µM*	-3.3
O=C(NCC(c1ccco1)S(=O)(=O)c1ccc(Cl)cc1)c1ccccc1F (centres undefined)	16.4µM*	0.6%	10.0	·	?	·
CCN(C(=O)COC(=O)c1oc2ccc(OC)cc2c1C)C1CCS(=O)(=O)C1 (centres undefined)	-13.3%	8.91µM*	-10.5	-8.0	-4.6%	-2.3
Cc1nn(C)cc1/C=N\NC(=O)c1csc2c1CCCC2	?	1.0%	3.6	-2.5	?	3.5
COc1ccc(CCNC(=O)CN2C(=O)COc3ccc(S(=O)(=O)N4CCCC4)cc32)c(OC)c1	16.4µM*!	-0.1%	-4.8	-28.6	18.4µM*!	-12.4
Cc1ccc(CNC(=O)Cn2ncc3c([nH]c4ccc(C)cc43)c2=O)cc1	-2.4%	-17.3%	3.6	·	-4.1%	·
NC(=O)CSc1nc2c(sc3ccccc32)c(=O)n1CCCC(=O)NCC1CCCO1 (centres undefined)	-4.9%	·	-6.1	8.6	-20.4%	-1.7
Nc1ccc(S(=O)(=O)N2CCc3ccccc32)cc1	-25.4%	-0.2%	-6.7	-4.7	-23.1%	-23.2
O=C(NCc1ccccc1)C(c1ccc(C(F)(F)F)cc1)n1c(=O)c(-c2ccccc2)nc2ccccc21 (centres undefined)	-79.6%	4.3%	-3.8	37.2	-71.4%	5.9
CCn1c(=O)c(C(=O)NNC(=O)c2ccc(Cl)cc2Cl)c(O)c2ccccc21	?	·	4.2	13.4	?	5.9
COC(=O)[C@@]12CCCCN1[C@H](c1ccc(SC3CCCCC3)cc1)[C@H]1C(=O)N(C)C(=O)[C@H]12	16.4µM*	-4.1%	-11.9	-0.4	?	31.9
O=C(Cc1ccccc1)N1CCCC(c2nc(-c3ccc(S(=O)(=O)N4CCCC4)cc3)no2)C1 (centres undefined)	?	1.0%	25.5	-71.5*	?	9.1
O=C(NCc1ccccc1)c1ccc(CN(c2ccccn2)S(=O)(=O)c2ccccc2)cc1	-16.0%	20µM*	-1.1	-2.9	-15.1%	-8.8
Cc1ccc(C)c(N(CC(=O)N/N=C/c2ccc(-c3ccc([N+](=O)[O-])cc3)o2)S(=O)(=O)c2ccccc2)c1	?	-3.7%	3.3	-14.1	?	10.2

Screening data as filed in PubChem BioAssay.
